# Source: PubChem
# In the library only some 7.4% were active in any assay of this set; here they are far more common.
# FLuc counter: qHTS profiling assay for firefly luciferase inhibitor/activator using purifed enzyme and Km concentrations of substrates (counterscreen for miR-21 project); Luciferin 4-monooxygenase (Photinus pyralis), P08659; 360,000 compounds, 6.9% hits; Potency, µM (series often up to 57.5 µM), actives largely listed as inhibitors; purified FLuc, Km substrates, luminescence inhibition; further: nearly all actives have a fitted effect of over 55% in size
# Target sequence (P08659 whole entry, looked up): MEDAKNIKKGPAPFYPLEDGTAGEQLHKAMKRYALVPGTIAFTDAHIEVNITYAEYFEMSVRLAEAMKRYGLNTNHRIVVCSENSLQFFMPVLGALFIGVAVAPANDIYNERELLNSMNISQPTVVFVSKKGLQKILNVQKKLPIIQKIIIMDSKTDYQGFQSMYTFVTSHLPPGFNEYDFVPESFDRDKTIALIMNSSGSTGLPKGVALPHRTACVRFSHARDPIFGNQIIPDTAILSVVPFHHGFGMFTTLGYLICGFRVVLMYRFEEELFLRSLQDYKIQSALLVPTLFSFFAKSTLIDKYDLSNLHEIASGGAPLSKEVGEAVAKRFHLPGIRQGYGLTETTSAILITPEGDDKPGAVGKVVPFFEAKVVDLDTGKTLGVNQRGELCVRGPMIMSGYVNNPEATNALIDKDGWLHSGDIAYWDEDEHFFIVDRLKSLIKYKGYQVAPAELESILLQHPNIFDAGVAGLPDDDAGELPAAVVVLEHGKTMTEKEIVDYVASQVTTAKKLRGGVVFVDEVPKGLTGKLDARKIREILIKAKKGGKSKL
#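 Purified P. pyralis luciferase (10nM final) with 10uM D-luciferin and 10uM ATP (Km levels) in 50mM Tris acetate pH 7.5, 10mM Mg acetate, 0.01% Tween-20, 0.05% BSA; qHTS 6-point titration, ~60 µM downward; luminescence read.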
# ELG1 genotoxic: qHTS screen for small molecules that induce genotoxicity in human embryonic kidney (HEK293T) cells expressing luciferase-tagged ELG1; HEK293T ELG1-luciferase reporter, luminescence, 16 h; Potency, µM (titrated, usually from 46 µM), hits mostly activators; 330,000 compounds, 1.3% hits; AID 504466, 2011; further: nearly all actives have a fitted effect of over 60% in size
#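 Cells (2,000/well) expressing the ELG1-luciferase fusion are dosed by pin tool and kept 16 hr at 37 °C, 5% CO2. Signal comes from ONE-Glo luciferase reagent after 30 min at room temperature.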
# SMN2 splice enh: qHTS Assay for Enhancers of SMN2 Splice Variant Expression; HEK293 SMN2-luciferase splicing reporter, luminescence, 30-36 h; Potency, µM (titrated, usually from 46.1 µM), hits mostly activators; 210,000 compounds, 2.8% hits; AID 1458, 2008; further: nearly all actives have a fitted effect of over 55% in size
#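 qHTS luciferase splicing reporter: luminescence rises when SMN2 exon 7 is included in transfected HEK293 cells. Compound exposure lasted 30-36 h at 37C, with 4.5 mM final sodium butyrate as control, followed by a ONE-Glo read.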
# NPC1 prom act: qHTS Assay for NPC1 Promoter Activators; Huh7 NPC1 promoter luciferase reporter, 24 h; Potency, µM (doses to about 9.22 µM), hits mostly activators; 320,000 compounds, 2.4% hits; AID 485313, 2010; further: nearly all actives have a fitted effect of over 60% in size
#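 In 1536-well qHTS, Huh7 cells harboring an NPC1 promoter–luciferase construct received compound for 24 h; activation was quantified by luminescence following luciferase reagent addition.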
# Rab9 prom act: qHTS Assay for Rab9 Promoter Activators | Huh7 Rab9 promoter-luciferase reporter, luminescence, 24 h | Potency, µM (series often up to 9.22 µM), hits mostly activators | 320,000 compounds, 2.8% hits; further: nearly all actives have a fitted effect of over 60% in size
#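 Rab9 promoter-driven luciferase in stably transfected Huh7 cells; 1500 cells/well rested 2 h, exposed to compound in DMSO for 24 h at 37 °C, 5% CO2. Luminescence read 10 min after adding luciferase reagent at ambient temperature.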
# Numbers stand for hits; - = inactive; ? = inconclusive; . = not tested or not shown; [ ] = remark or other dose. The call rests on the fitted dose curve; in most records, active means well fitted curve in the direction sought with a large enough effect; inconclusive means small, poorly fitted or top-dose-only effect, or another doubt; inactive means no such curve, though single readings can be large; an effect the other way counts as inactive or inconclusive.
SMILES,FLuc counter,ELG1 genotoxic,SMN2 splice enh,NPC1 prom act,Rab9 prom act
CC1C/C(=C/c2ccco2)C(=O)/C(=C/c2ccco2)C1 (configuration not stated),?,?,-,-,-
Cc1cc(C)n2nc(Nc3ccccc3)cc2n1,16.9µM,-,-,-,-
CSc1ccc(CNC(=O)c2ccc(NC(=O)c3nsc4ccccc34)cc2)cc1,6µM,.,.,.,.
c1ccc(Nc2nnc(-c3cccc4ccccc34)o2)cc1,2.1µM,?,.,-,?
CCOC(=O)c1cc(NC(=O)COC)ccc1O,-,-,.,-,-
O=C(NCCCc1ccccn1)C1CCC(=O)N(Cc2cccc(F)c2)C1 (configuration not stated),-,-,.,-,-
O=C(NCc1ccccc1Cl)c1cc2ccccc2o1,?,.,-,.,.
Cc1ccc2c(c1)N(C(=O)N1CCC(C(=O)NC3CCCCCC3)CC1)CCO2,-,.,.,.,.
O=C(Cn1ccc([N+](=O)[O-])n1)N1CCCc2ccccc21,17µM,?,-,-,-
COc1ccc(-n2nc(C(=O)NCC(=O)NC(C)C)c3ccccc3c2=O)c(OC)c1,-,-,.,-,-
COc1ccc(O)c(C(=O)c2cc(C#N)c(=O)n(-c3ccc(Cl)cc3)c2)c1,-,-,.,-,-
O=C(Nc1cc(Cl)ccc1N1CCOCC1)C1=COCCO1,-,-,.,-,-
O=C1NC(c2cccc(Br)c2)=N/C1=C\c1ccco1,10.7µM,-,-,?,?
CCOc1cc(CNC(=O)c2ccc3nc(CCc4ccccc4)oc3c2)ccc1OC,-,.,.,.,.
CCOc1cc(C(=O)Nc2ccc(S(=O)(=O)Nc3onc(C)c3C)cc2)cc(OCC)c1OCC,.,-,.,.,.
O=C(O)c1ccc(NC(=O)c2cc(S(=O)(=O)N3CCCCC3)c(Cl)cc2Cl)cc1,-,.,-,.,.
Cn1c(=O)c2ncn(CC(=O)Nc3cccc(-c4nc5ccccc5s4)c3)c2n(C)c1=O,3.79µM,-,-,3.16µM,?
CCCc1nc2ccccc2c(=O)n1/N=C/c1ccc(O)cc1,-,-,-,-,?
COC(=O)c1ccc(C2N=C(c3cccs3)CC(c3ccccc3O)N2)cc1 (configuration not stated),?,-,-,-,-
O=c1nc2sc3ccccc3n2c(=O)n1-c1ccc(Cl)c(Cl)c1,-,.,-,.,.
Cc1cccc(CN2CCc3c([nH]c4ccccc34)C2C(C)(C)C)n1 (configuration not stated),-,-,.,-,-
c1ccc2c(c1)Nc1nccnc1S2,24µM,?,?,-,-
COc1ccc(-c2cc3ccc(OCC(=O)NCC4CCC(C(=O)O)CC4)cc3oc2=O)cc1 (configuration not stated),0.95µM,?,.,3.2µM,4.5µM
Fc1ccc(-c2csc(N3CCC(c4ccccc4)C3)n2)cc1 (configuration not stated),2.4µM,-,?,3.2µM,3.5µM
O=[N+]([O-])c1nn(-c2ccc3c(c2)OCCO3)n(O)c1=NCc1ccccc1Cl,6.01µM,?,12.6µM,?,?
SMILES,FLuc counter,ELG1 genotoxic,SMN2 splice enh,NPC1 prom act,Rab9 prom act
O=C(Nc1ccc(Br)cc1)N1CCc2ccccc2C1,10.7µM,?,.,2.82µM,2.82µM
O=C(C[n+]1ccc(C(=O)NCc2ccccc2)cc1)c1ccc(OC(F)F)cc1,-,-,.,-,-
CCN(CC)C(=O)c1sc2c(c1C)c(=O)n(-c1ccc(Cl)c(Cl)c1)c(=O)n2Cc1cc(=O)n2c(C)cccc2n1,-,.,.,.,.
CCCCn1c(N)c(N(CCC(C)C)C(=O)c2ccc3c(c2)OCO3)c(=O)[nH]c1=O,-,-,.,-,-
COc1ccccc1C(=O)NCCC(=O)NCCCSc1ccccc1,-,-,.,-,-
CN1CC(=O)N2[C@H](c3ccc4c(c3)OCO4)c3[nH]c4ccccc4c3C[C@@H]2C1=O,-,.,.,-,-
COc1ccc(OC)c(CNC(=O)c2ccc(NC(=O)c3nsc4ccccc34)cc2)c1,6.7µM,.,.,.,.
Cn1c(N=Nc2ccccc2)nc2ccccc21,0.48µM,1.2µM,0.63µM,0.71µM,0.4µM
C=C1/C(=C\C=C2/CCC[C@]3(C)C([C@H](C)CCCC(C)(C)O)CC[C@@H]23)C[C@@H](O)C[C@@H]1O (some centres not stated),.,.,-,.,.
Cc1ccc(C(=O)Nc2ccc(Br)c(C(F)(F)F)c2)cc1,13.5µM,-,-,?,?
CCc1cccc(C)c1NS(=O)(=O)c1c(C(=O)N2CCC(C)CC2)c(C)n(C)c1C,-,.,.,.,.
CC(=O)c1ccc(Nc2cc(C)nc3nc(Cc4ccccc4)nn23)cc1,-,.,-,.,.
CCCN1C(=S)c2ccccc2C1c1ccccc1 (configuration not stated),-,-,.,-,-
Cc1ccc(NC(=O)Cn2c(=O)n(Cc3ccccc3)c(=O)c3c(C)c(C)sc32)c(C)c1,-,.,-,.,.
COc1ccc(NC(=O)Nc2cc(-c3cn4cccnc4n3)ccc2OC)cc1,?,.,-,.,.
Cc1ccc(-n2c(C)cc(C(=O)CSc3n[nH]c(N)n3)c2C)cc1,9.5µM,-,-,-,-
Cc1cccc(NC(=O)c2sc(C)nc2C)c1,24µM,-,?,?,?
Cc1nc(N/C(N)=N/S(=O)(=O)c2ccccc2)nc2ccccc12,.,-,.,.,.
CCc1ccc(C2Sc3ccccc3NC3=C2C(=O)c2ccccc23)cc1 (configuration not stated),10.7µM,.,-,.,.
Cc1ccc(C)c(N2CCN(C(=O)CN3C(=O)COc4ccc(S(=O)(=O)N5CCC(C)CC5)cc43)CC2)c1,-,.,-,.,.
N#Cc1ccsc1NC(=O)CCN1C(=O)C2CCCCC2C1=O (configuration not stated),.,-,.,.,.
CCOC(=O)c1ccc(NC(=O)CCCn2c(=O)c3cccn3c3cccnc32)cc1,-,.,.,.,.
O=c1c2ccccc2nc(N/N=C/c2ccc(O)cc2)n1O,2.4µM,-,-,-,-
N#C/C(=C\Nc1ccc2c(c1)OCCO2)c1nc2ccccc2[nH]1,15.1µM,-,-,?,?
CCc1ccc(-c2cc(C(=O)Nc3c(C)n(C)n(-c4ccccc4)c3=O)c3ccccc3n2)s1,12µM,-,-,-,-
SMILES,FLuc counter,ELG1 genotoxic,SMN2 splice enh,NPC1 prom act,Rab9 prom act
Brc1ccc(-c2ccc(/C=N/Nc3nc4ccccc4[nH]3)o2)cc1,0.849µM,?,7.94µM,?,?
CCCCCCN(C(=O)CCCCCN1C(=O)NC(c2ccc(-c3ccccc3)cc2)C(C(=O)OCc2ccccc2)=C1C)C(C(=O)NCCCC)c1ccc(OCC(=O)O)c(C(=O)O)c1 (configuration not stated),.,.,-,.,.
O=C(COc1ccc(Cl)cc1)N1CCCCCCC1,-,-,.,-,-
N/C(=N\O)c1ccc(NC(=O)c2ccc(Br)o2)cc1,16.9µM,23.1µM,-,?,?
CN(C)c1ccc(/C=C2\C(=N)N3N=C(CC(=O)N4CCCCC4)SC3=NC2=O)cc1,13µM,-,.,-,-
CC(C)(C)C(=O)c1sc(Nc2ccccc2)nc1N,5.4µM,1.3µM,11µM,2µM,2µM
CCOC(=O)N1CCN(c2ncnc3c2cnn3-c2ccc(Cl)cc2)CC1,-,-,-,-,-
CCOc1cccc(-c2cc(-c3n[nH]c(=S)n3CC)c3ccccc3n2)c1,12µM,-,-,-,-
COc1ccc(-c2nc3scc(CCNS(=O)(=O)c4ccc(F)cc4C)n3n2)cc1,-,.,.,.,.
